Source: PubChem
DT40 TDP1 CPT = growth inhibition of DT40 Tdp1-/-;hTDP1 cells with camptothecin (screen for TDP1 inhibitors); Potency, µM (doses to about 46.2 µM), inactives show at the top dose activity change, negative = growth inhibition, most hits filed as inhibitors; AID 686979; 420,000 compounds, 12% hits; chicken DT40 Tdp1-/-;hTDP1 cells + 20 nM CPT, ATP luminescence, 48 h; further: nearly all actives have a fitted effect of over 55% in size
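Cell growth measured by CellTiter-Glo luminescence after a minimum 48 h, 37 C compound exposure with 20 nM CPT in Tdp1-knockout DT40 cells stably expressing hTDP1, seeded 400/well; qHTS titration format.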
KB-3-1 cytotox = kills parental KB-3-1 adenocarcinoma cells | KB-3-1 viability, CellTiter-Glo ATP luminescence, 72 h | Potency, µM (titrated, usually from 46.1 µM), actives largely listed as cytotoxic | 400,000 compounds, 1.4% hits; further: nearly all actives have a fitted effect of over 60% in size
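Luminescent ATP read-out (CellTiter-Glo) measures survival of drug-naive KB-3-1 cells after 72 h compound exposure at 37 °C. Titration series was screened from lowest to highest concentration, with DMSO vehicle plates as background controls.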
KB-V1 cytotox = KB-V1 MDR subline cytotoxicity. 400,000 compounds, 3.4% hits. KB-V1 MDR cells viability, CellTiter-Glo, 72 h. Potency, µM (highest dose often 46.1 µM), usual class: cytotoxic; further: nearly all actives have a fitted effect of over 60% in size
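KB-V1 cells (P-gp-expressing MDR subline of KB-3-1) in phenol-red-free DMEM with 10% FBS were exposed to library compounds over a concentration series for 72 h at 37 degrees C. Viability read by CellTiter-Glo luminescence; concentration-effect curves fitted after normalization.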
DT40 TDP1 no CPT = qHTS for Inhibitors of human tyrosyl-DNA phosphodiesterase 1 (TDP1): qHTS in cells in absence of CPT. 420,000 compounds, 15% hits. DT40 Tdp1-/- hTDP1 cells, no CPT, ATP luminescence, 48 h. AID 686978, 2013. Potency, µM (doses to about 46.2 µM), inactives show at the highest dose activity change, negative = growth inhibition, hits mostly inhibitors; further: nearly all actives have a fitted effect of over 55% in size
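Camptothecin absent (DMSO only). Human TDP1-complemented DT40 knockout cells, 400 cells/well, 37 °C for minimum 48 hr; ATP measured via CellTiter-Glo, 30 min dark incubation, luminescence.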
HT1080NT lethal = kills 2HG-producing HT-1080-NT fibrosarcoma cells. 360,000 compounds, 1.6% hits. HT-1080-NT fibrosarcoma viability, CellTiter-Glo ATP luminescence, 48 h. Potency, µM (doses to about 46.1 µM), without a hit: at the top dose activity, negative = less viability, actives largely listed as cytotoxic;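 further: NT is the 2HG producing partner of a matched IDH1 knockdown line; 0% = DMSO-treated cells and -100% = media-only wells without cells; nearly all actives have a fitted effect of over 55% in size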
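Viability by CellTiter-Glo luminescence after 48 h compound exposure at 37C of HT-1080-NT cells (750/well, RPMI, 5% FBS). % activity scaled between DMSO wells and medium-only wells, then curve-fitted and categorized by curve class.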
HT1080 IDH1KD tx = kills HT-1080 cells with IDH1 knockdown; 360,000 compounds, 2% hits; Potency, µM (titrated, usually from 46.1 µM), for inactives: at the top dose activity, negative = toxicity, most hits filed as cytotoxic; HT-1080 IDH1 knockdown viability, ATP luminescence, 48 h; AID 686971;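 further: 0% = DMSO wells and -100% = cell-free medium wells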
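% activity derives from luminescence (CellTiter-Glo), normalised to DMSO and no-cell wells. HT-1080-IDH1KD cells, 750/well, had 48 h compound exposure at 37 °C.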
The depositor's hits bear a star; i = inactive; ? = inconclusive; / = no result given. Rows were chosen to be rich in hits. Some 19% of all compounds tested hit in one or more screens of this group. The call rests on the fitted dose curve; in most records, active means well fitted curve in the direction sought with a large enough effect; inconclusive means small, poorly fitted or top-dose-only effect, or another doubt; inactive means no such curve, though single readings can be large; an effect the other way counts as inactive or inconclusive. Unless noted, on the % scale 0 is the no-effect control and ±100 the full control effect; potency means the concentration at half of the fitted maximal effect.

SMILES	DT40 TDP1 CPT	KB-3-1 cytotox	KB-V1 cytotox	DT40 TDP1 no CPT	HT1080NT lethal	HT1080 IDH1KD tx
COc1cccc(Nc2nc(C(N)Cc3ccc(C(F)(F)F)cc3)cs2)n1 (stereo not given)	9.2µM*	i	i	12µM*	13µM*	23µM*
CC(C(=O)NC1CCCC1)N(C(=O)c1snc(C(N)=O)c1N)c1ccc2c(c1)OCCO2 (stereo not given)	-19%	i	16µM*	-29%	-1%	-4%
Cc1cccc(NC(=O)c2ccc(NC(C)c3ccccc3)c([N+](=O)[O-])c2)n1 (stereo not given)	-21%	?	i	?	14%	0%
CC(C)CC(NC(=O)C1CCC(C)CC1)C(=O)NCc1ccccn1 (stereo not given)	-26%	i	i	?	7%	15%
COC(=O)Cn1c(=NC(=O)C2COc3ccccc3O2)sc2cc(S(N)(=O)=O)ccc21 (stereo not given)	?	i	i	18µM*	-4%	-4%
Cc1cc(C)n(-c2ccc(C(=O)Nc3cccc(S(=O)(=O)N4CCCC4)c3)cc2)n1	18µM*	i	i	9.2µM*	-4%	-12%
COc1ccccc1N1CCN(C(=O)C2CCCN(S(=O)(=O)c3ccc4c(c3)CCCN4C(C)=O)C2)CC1 (stereo not given)	8.2µM*	?	i	8.2µM*	-11%	-6%
CCN1C(=O)C(CC(=O)Nc2ccc(OC)cc2)N(CCCN2CCN(c3ccc(OC)cc3)CC2)C1=S (stereo not given)	21µM*	i	i	16µM*	?	-28%
COC(=O)c1ccc2nc(-c3ccc(Cl)cc3)c(Cc3ccccc3OC)n2c1	-13%	i	i	-22%	-3%	-6%
CC(C)OCCCNc1ncnc2sc3c(c12)CCCC3	21µM*	?	i	23µM*	/	/
Nc1c(C(=O)Nc2ccccc2)sc2nc3c(c(-c4ccco4)c12)CCC3	8.2µM*	?	i	9.2µM*	-9%	?
CC(C)c1ccc(/C=N/NC(=O)c2c(Cl)cnn2C)cc1	-7%	i	i	2%	7%	-5%
COc1ccccc1-c1cncnc1NCc1cccs1	-2%	/	/	-24%	/	/
Cc1ccc(S(=O)(=O)CCC(=O)Nc2cccc(S(=O)(=O)N3CCCCCC3)c2)cc1	?	?	9.2µM*	?	3%	7%
COCn1cnc(-c2ccccc2)c1-c1ccccc1	-25%	i	i	?	2%	0%
CC(=O)Nc1ccc(SCC(=O)Nc2ccc(Cl)cn2)cc1	-2%	i	i	-2%	?	7%
COc1ccc(NC(=O)c2cc(C3CC3)nc3c2c(C)nn3-c2ccc(C)cc2)cc1OC	?	i	i	?	/	/
COc1ccc(C(=O)CSc2nnc(CN3CCCCC3)n2-c2ccc(Cl)cc2)cc1OC	?	i	i	21µM*	-14%	-2%
CN(C)Cc1ccccc1-c1nc(NCc2ccccc2)c2ccccc2n1	16µM*	/	/	6.5µM*	/	/
CCOC(=O)Cc1csc(NC(=S)NC(=O)CC(C)C)n1	-4%	i	i	-24%	-16%	-20%
CNS(=O)(=O)c1cccc(C(=O)OCCCOC(=O)c2cccc(S(=O)(=O)NC)c2)c1	?	i	i	?	-3%	-2%
CC(=O)c1ccc(N2CCN(C(=O)c3ccccc3SCC(=O)NCc3ccco3)CC2)c(F)c1	?	i	21µM*	?	-8%	-7%
O=P(Cc1ccccc1)(Cc1ccccc1)c1ccccc1	?	i	18µM*	?	1%	-7%
COC(=O)/C(C#N)=C/c1c(Oc2cccc(C)c2C)nc2ccccn2c1=O	0%	i	i	-26%	24%	23%
O=[N+]([O-])c1ccc(/C=C2\C=Cc3ccccc32)cc1	8.9µM*	i	i	?	/	/
COc1ccccc1NC(=O)c1ccc2c(c1)CCN2S(C)(=O)=O	-2%	i	i	-23%	5%	9%
